In PubChem BioAssay (NCI) one finds growth data, which are given here for 14 molecules.

Where “and” joins values, the source holds several entries; their conditions need not be identical. Equal entries are not always repeated. This is part of a sample that, as a whole, favours compounds with a hit. Of some 83,000 tested, about 20% had one in any assay.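 Note: values are percent growth. 100 is the growth of untreated cells, values between 100 and 0 indicate rising inhibition; between -100 and 0 indicates cell death.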 Values without a mark were called inactive. Calls of active or inactive are those of the source. Rule for the calls: active = growth percent below 10; inactive = the rest.

The test system of this assay is MDA-MB-468 breast. Put plainly: NCI-60 one-dose screen, 48 h (100 = growth as untreated, 0 = no growth, -100 = all killed). The settings on record: 10 µM unless noted.

For `COc1ccc(-c2nn(-c3cccc(Cl)c3)cc2-c2nc(N)[nH]c(=O)c2C#N)cc1`, the growth was 73.9%. Under `COc1cc(-c2nn(C(=O)NS(=O)(=O)c3ccccc3)cc2-c2ccncc2)ccc1Cl` stands 68%.

Regarding `C#C[C@]1(O)CC[C@H]2[C@@H]3CC=C4c5sc(-c6ccc(C)cc6)nc5CC[C@]4(C)[C@H]3CC[C@@]21C`, the growth was 84.4%. `CNCc1cccc2c1OCCOCCOCCN(C)S(=O)(=O)c1ccc(cc1)-c1cnc(N)c(n1)C(=O)N2`: the growth was 68.5%. On to `CCCCCCCCCCCCCC(=O)C(C)N` (centres undefined), for which the growth is 33.3%. For `CCN(CC)CCNC(=O)c1ccc(NCN2C(=O)NC(c3ccccc3)(c3ccccc3)C2=O)cc1`, the growth was 101% and 111%. For `O=C1c2ccccc2C(=O)c2c(NCCN=Cc3c(O)ccc4ccccc34)cccc21`, the growth is 84.5%. On to `COc1cc2cc(Oc3ccc(NC(=O)Nc4cccc(C(F)(F)F)c4)cc3)c(C)nc2cc1OC`, for which the growth was -32.5% (active). Regarding `CC1CCN(S(=O)(=O)c2ncsc2-c2ccccc2)CC1`, the growth was 94.4%.

With `COc1ccccc1N1CCN(C2=NN=C(c3cccc(Cl)c3)c3ccccc3C2)CC1`, the growth is -1.01% (active). For `Cc1nn(C)c2ncnc(Nc3ccccc3Br)c12`, the growth was 107%. The result for `Cc1nc2cc(Nc3nc(Nc4ccc(F)cc4)nc(N4CCN(C)CC4)n3)ccc2n1Cc1ccccc1` reads -32.7% (active). The result for `COc1ccc(S(=O)(=O)n2cc(C=O)c3ccccc32)c(OC)c1` reads 84.7%. Under `Cn1cc(-c2cc(N)n3nc(-c4cn(C)c5ccc(Cl)cc45)cc3n2)c2cc(Cl)ccc21` stands 96.3%.
